# Bioassay records deposited in PubChem by National Center for Advancing Translational Sciences (NCATS).
# SARS PLpro yeast: qHTS of Yeast-based Assay for SARS-CoV PLP. S. cerevisiae expressing SARS-CoV PLpro, growth rescue. Potency, µM (highest dose often 32.9 µM), without a hit: at the top dose activity, positive = growth rescue, usual class: activators. hit rate 0.19% among 330,000; calls by dose curve; also: 0% is about no effect; nearly all actives have a fitted effect of over 55% in size
# TbPYK inhibitor: qHTS of Trypanosoma Brucei Inhibitors | TbPYK enzyme, Kinase-Glo Plus ATP luminescence, 45 min | hit rate 0.12% among 410,000 | Potency, µM (top dose mostly 76.8 µM), inactives show at the top dose activity, negative = inhibition, usual class: inhibitors; also: % is scaled to controls: 0 for no effect and ±100 for the full control effect; nearly all actives have a fitted effect of over 50% in size
#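 ADP (130 uM final) triggers the TbPYK reaction after compound addition; incubation is 45 min at room temperature. Kinase-Glo Plus is then added and luminescence imaged. Normalized data are fitted to concentration-effect curves.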
# RE007 growth inh: qHTS Assay for Inhibitors of the HIV-1 protein Vpr | S. pombe RE007 Vpr strain, BacTiter-Glo ATP luminescence, 24 h | Potency, µM (top dose mostly 92.2 µM), inactives show at the top dose activity change, negative = less growth, hits mostly inhibitors | hit rate 0.21% among 360,000 | AID 651644, 2012; active = well fitted falling curve with a large enough effect; inconclusive = small, poorly fitted or top-dose-only effect; inactive = no such curve, though single readings can be large or run the other way; also: % is scaled to controls: 0 for no effect and ±100 for the full control effect; nearly all actives have a fitted effect of over 50% in size
#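 Fission yeast RE007 carrying one integrated HIV-1 vpr copy, seeded at OD 0.01 in PMG+AL medium with 23 nL pinned compound. Grown 24 h at 30 degrees; viability read by BacTiter-Glo luminescence after 5 min.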
# AmpC inh no detg: qHTS Inhibitors of AmpC Beta-Lactamase (assay without detergent); AID 485341, 2010; Potency, µM (titrated, usually from 57.1 µM), inactives show top-dose activity change, negative = inhibition, most hits filed as inhibitors; AmpC nitrocefin hydrolysis, absorbance 480 nm, 0.0001% Triton; P00811; hit rate 0.52% among 330,000;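 also: plate controls were no compound for no effect and no enzyme for full effect; nearly all actives have a fitted effect of over 20% in size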
# Target sequence (P00811 whole entry, looked up): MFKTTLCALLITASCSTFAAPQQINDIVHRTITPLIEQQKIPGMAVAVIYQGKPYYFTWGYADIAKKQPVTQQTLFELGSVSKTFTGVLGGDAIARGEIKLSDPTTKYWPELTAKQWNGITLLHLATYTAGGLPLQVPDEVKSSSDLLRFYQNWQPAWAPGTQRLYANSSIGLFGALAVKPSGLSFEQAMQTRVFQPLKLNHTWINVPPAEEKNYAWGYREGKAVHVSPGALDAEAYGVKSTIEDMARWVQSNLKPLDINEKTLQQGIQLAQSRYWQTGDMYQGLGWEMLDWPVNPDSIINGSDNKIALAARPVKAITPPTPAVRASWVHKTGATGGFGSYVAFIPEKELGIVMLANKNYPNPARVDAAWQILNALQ
#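 20 mM phosphate pH 7.0 + 0.01% (detergent screen) or 0.0001% Triton X-100; 5.3 nM AmpC reagent; cpd preinc 15 min RT; nitrocefin (800 uM stock) to start; A480 q20 s × 4 min; Activity was normalised to no-enzyme and no-compound control wells.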
# Sm TGR inh: qHTS Assay for the Inhibitors of Schistosoma Mansoni Peroxiredoxins; hit rate 3% among 360,000; Schistosoma mansoni thioredoxin glutathione reductase (TGR), Q962Y6; purified TGR, DTNB reduction, TNB absorbance 405 nm; Potency, µM (titrated, usually from 114 µM), without a hit: at the highest dose activity change, negative = inhibition, actives largely listed as inhibitors; also: % is scaled to controls: 0 for no effect and ±100 for the full control effect; nearly all actives have a fitted effect of over 60% in size
#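 TGR 20 nM + NADPH 100 uM (dispensed conc.), cpd preinc 15 min RT; start with NADPH (500 uM addition) then DTNB (15 mM addition). Kinetic TNB absorbance, 405 nm filter. Four-parameter Hill fit across titration.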
# AmpC detergent: qHTS Inhibitors of AmpC Beta-Lactamase (assay with detergent). AmpC hydrolysis of nitrocefin, absorbance 480 nm, 0.01% Triton. Potency, µM (doses to about 114 µM), for the others: top-dose activity change, negative = inhibition, usual class: inhibitors. hit rate 0.041% among 370,000;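 also: 0% = no-compound wells and -100% = no-enzyme wells; nearly all actives have a fitted effect of over 25% in size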
#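 AmpC (5.3 nM in the dispensed reagent) in 20 mM phosphate pH 7.0 with 0.01% (detergent screen) or 0.0001% Triton X-100 was preincubated with compounds for 15 min at room temperature. Nitrocefin was then added from an 800 uM solution, and hydrolysis was followed at 480 nm.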
# Numbers without * were called inactive; ? = inconclusive; . = no result shown. Compounds with a hit are over-represented: about 3.3% of the library has one in this group of screens. Unless noted, calls follow the shape of the dose curve; as a rule, active = well fitted curve in the direction sought with a large enough effect; inconclusive = small, poorly fitted or top-dose-only effect, or another doubt; inactive = no such curve, though single readings can be large; an effect the other way counts as inactive or inconclusive. Potency is read from the fitted curve at half-maximal effect.
SMILES,SARS PLpro yeast,TbPYK inhibitor,RE007 growth inh,AmpC inh no detg,Sm TGR inh,AmpC detergent
CCOC(=O)c1c(C)nc2ccccc2c1-c1ccccc1,10%,1%,2%,27%,1%,?
O=C(CN1CCOCC1)c1ccc(Br)cc1,-4%,-2%,1%,-13%,35µM*,-4%
COc1ccc(NC(=O)c2ccc(Br)o2)cc1,-5%,-7%,-21%,20%,1%,7%
O=C(CCn1nnnc1CN1CCOCC1)N1CCC(c2ccccc2F)C1 (stereo not given),-4%,0%,-12%,-3%,25µM*,2%
Cc1ccc(-c2nc(C)c(CCNC(=O)C(=O)Nc3cc(C)ccc3C)s2)cc1,.,-1%,.,.,-1%,-1%
COc1ccc(-c2nc(CS(=O)CC(=O)NCCN3CCCCC3C)c(C)o2)cc1OC (stereo not given),-12%,2%,-1%,21%,-29%,2%
Cc1ccc2nc(Cl)c3cc(C(=O)N4CCCC(C)C4)sc3c2c1 (stereo not given),.,1%,.,.,5%,2%
Cc1ccc(-c2nn(-c3ccccc3)cc2/C=C/C(=O)O)o1,1%,-10%,-7%,-13%,32µM*,-4%
CN(C)S(=O)(=O)c1ccc(C(=O)NCC(c2cccs2)N2CCOCC2)cc1 (stereo not given),15%,3%,20%,-6%,56µM*,-18%
COc1ccccc1NC(=O)Cc1c(C(=O)O)[nH]c2ccc(Cl)cc12,.,-1%,.,.,18%,8%
CCOC(=O)c1cnc2ccc(C)cc2c1Nc1ccc(N(CC)CC)cc1,.,4%,.,.,-1%,18%
CCOc1ccc(Nc2c(S(=O)(=O)c3ccccc3)cnc3ccc(F)cc23)cc1,.,-15%,.,.,-2%,-5%
O=C(NCCc1ccccc1)C(c1cccs1)N(C(=O)CCl)c1ccc(Cl)cc1 (stereo not given),-75%,0%,7%,1%,1.1µM*,-5%
COc1cccc(CNC(=O)Cn2c(SCC(=O)Nc3ccc(C)c(C)c3)nc3ccccc32)c1,.,-1%,.,.,0%,0%
N#CC1=C(N)SC(N)=C(C#N)C1c1ccoc1,1%,.,.,-23%,5µM*,?
Cc1cccc(NC(=O)Cn2cc(C(=O)C3CCCCC3)c3ccccc32)c1C,.,-4%,.,.,7%,0%
CN(C)c1ccc(NC(=O)CSc2nnc(-c3ccco3)c(-c3ccco3)n2)cc1,-2%,-12%,-3%,-32%,35µM*,1%
CCN1CCCC1CNC(=O)CN1C(=O)COc2ccc(C)cc21 (stereo not given),10%,-1%,-2%,25µM*,2%,7%
COC(=O)c1cccc(Nc2c(-c3ccc(O)c(OC)c3)nc3nc[nH]n23)c1,.,-7%,.,.,40µM*,-1%
Cc1ccc(C(=O)OCC(=O)c2c[nH]c3ccccc23)cc1S(=O)(=O)N1CCCCC1,-7%,-7%,5%,16µM*,-1%,-13%
CCCS(=O)(=O)c1c(S(=O)(=O)CCC)c2ccccn2c1C(=O)OC,-2%,-2%,5%,-7%,28µM*,2%
CC(C)=CCc1c(O)ccc(C(=O)Cc2ccccc2)c1O,-17%,0%,35µM*,-60%,6%,?
O=C(CN1C(=O)c2ccccc2C1=O)NC1CCS(=O)(=O)C1 (stereo not given),.,-8%,0%,.,.,.
COC(=O)c1ccc(Cl)cc1NC(=O)/C=C/c1ccc(C)o1,-5%,-27%,9%,-49%,20µM*,1%
O=C(NC(=S)Nc1ccc2[nH]c(=O)[nH]c2c1)c1cccc(F)c1,-1%,0%,-14%,-17%,2.8µM*,-1%
SMILES,SARS PLpro yeast,TbPYK inhibitor,RE007 growth inh,AmpC inh no detg,Sm TGR inh,AmpC detergent
COc1cc(/C=N/NC(=O)c2ccccc2)ccc1O,2%,-2%,2%,-29%,-5%,-3%
O=C1NNC(c2ccccc2)=N/C1=C\c1ccccc1Cl,-3%,-2%,3%,-49%,-9%,-8%
N#C/C(=C\c1ccc(-c2ccc(C(=O)O)cc2)o1)C(=O)Nc1ccccc1C(=O)O,.,-3%,.,.,-20%,-8%
S=c1[nH]nc(Cc2ccc(Cl)cc2)n1-c1ccc2c(c1)OCCO2,1%,2.8µM*,2%,-24%,12%,2%
COc1ccc(CNc2cc(NCCCO)c([N+](=O)[O-])c3nonc23)cc1,0%,3%,-19%,-17%,22µM*,-2%
CCN(CC)C(=S)SSC(=S)N(CC)CC,-77%,6.3µM*,?,?,-32%,?
CCCCn1c(N)c(-c2nc3ccccc3o2)c2c([N+](=O)[O-])nn(CC)c(=O)c21,-5%,1%,-2%,-28%,-2%,-15%
COc1cccc(CNC(=O)CCn2cccn2)c1,.,-1%,.,.,-1%,16%
CCCCOc1cccc(C2C(C(=O)c3ccc(C)o3)=C(O)C(=O)N2Cc2ccco2)c1 (stereo not given),0%,.,.,-38%,?,?
O=C(COc1ccc(Nc2ccccc2)cc1)Nc1ccncc1,-11%,-12%,-10%,-31%,45µM*,?
O=[N+]([O-])c1ccc(Oc2ccc(N=C=S)cc2)cc1,.,0%,.,.,.,.
COc1cc2c(cc1OC)n(CC(=O)c1cccc(Cl)c1)c(=O)n1nc(CCn3nc(C)cc3C)nc21,.,0%,.,.,0%,-6%
Cc1ccc(CNc2ccc3c(c2)OCO3)cc1,.,-8%,-20%,.,45µM*,-5%
Cn1c2ccccc2c2cc(C(=O)NNC(=O)CCl)sc21,8%,0%,-5%,-6%,40µM*,1%
